From PubChem BioAssay
ClpP mod: qHTS Assay for Activators of ClpP. AID 651965, 2013. purified B. subtilis ClpP, FRET peptide cleavage, 20 min. Potency, µM (series often up to 57.5 µM). 340,000 tested, 1.9% active. ATP-dependent Clp protease proteolytic subunit (Bacillus subtilis (strain 168)), P80244; active = well fitted falling curve with a large enough effect; inconclusive = small, poorly fitted or top-dose-only effect; inactive = no such curve, though single readings can be large or run the other way; note: the source files actives as falling curves though it sought activators and does not explain the sign; nearly all actives have a fitted effect of over 65% in size
Target sequence (P80244 whole entry, looked up): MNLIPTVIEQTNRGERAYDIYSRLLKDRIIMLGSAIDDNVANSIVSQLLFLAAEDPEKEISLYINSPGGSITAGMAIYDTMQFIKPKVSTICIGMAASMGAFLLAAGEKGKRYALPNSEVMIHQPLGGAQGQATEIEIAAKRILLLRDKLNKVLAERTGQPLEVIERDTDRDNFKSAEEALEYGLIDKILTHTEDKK
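ClpP 10 microg/mL final, pH 8 Tris/KCl buffer with BSA, glycerol, Tween-20; compound pinned in; FRET-FV substrate; RT 20 min; Ex320/Em430; ΔFRET vs ADEP 5.8 microM, DMSO, no enzyme.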
TDP1 cell noCPT: qHTS for Inhibitors of human tyrosyl-DNA phosphodiesterase 1 (TDP1): qHTS in cells in absence of CPT. DT40 Tdp1-/- hTDP1 cells, no CPT, ATP luminescence, 48 h. Potency, µM (top dose mostly 46.2 µM), actives largely listed as inhibitors. 420,000 tested, 15% active. AID 686978, 2013; note: nearly all actives have a fitted effect of over 55% in size
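Compound effects on proliferation are scored in DT40 Tdp1-/-;hTDP1 cells in the absence of CPT. ATP levels (CellTiter-Glo luminescence) are recorded after a ≥48 hr, 37 °C incubation.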
TDP1 block: TDP1 (human) enzyme inhibition | Q9NUW8 | recombinant TDP1, AlphaScreen DNA substrate cleavage | Potency, µM (titrated, usually from 130 µM), most hits filed as inhibitors | 350,000 tested, 0.28% active; note: nearly all actives have a fitted effect of over 40% in size
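Compounds were preincubated with Tdp1 (1 nM final) for 15 min at room temperature before substrate (15 nM final) started a 5 min reaction; beads (10 ug/ml final) were then added for 10 min before AlphaScreen detection.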
TDP1 cell CPT: growth inhibition of DT40 Tdp1-/-;hTDP1 cells with camptothecin (screen for TDP1 inhibitors). chicken DT40 Tdp1-/-;hTDP1 cells + 20 nM CPT, ATP luminescence, 48 h. Potency, µM (top dose mostly 46.2 µM), actives largely listed as inhibitors. 420,000 tested, 12% active. AID 686979; note: nearly all actives have a fitted effect of over 55% in size
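Cell growth measured by CellTiter-Glo luminescence after a minimum 48 h, 37 C compound exposure with 20 nM CPT in Tdp1-knockout DT40 cells stably expressing hTDP1, seeded 400/well; qHTS titration format.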
Numbers stand for hits; . = inactive; ? = inconclusive; / = no result shown; [ ] = another dose, or the depositor's remark. This is a sample that favours compounds with a hit; in the whole collection about 17% have one here. Unless noted, calls come from the whole dose curve; as a rule, active = well fitted curve in the direction sought with a large enough effect; inconclusive = small, poorly fitted or top-dose-only effect, or another doubt; inactive = no such curve, though single readings can be large; an effect the other way counts as inactive or inconclusive.

SMILES	ClpP mod	TDP1 cell noCPT	TDP1 block	TDP1 cell CPT
Nc1c(C(=O)NC2CCCC2)c2nc3ccccc3nc2n1/N=C/c1ccco1	?	.	.	.
O=S1(=O)CCOC[C@H](CC2CCCCC2)N1Cc1cccc(Cl)c1	.	11µM	/	14µM
O=C(Nc1nnc(C2=COCCO2)o1)c1ccc(Cl)cc1	.	?	.	16µM
CC(C)C(=O)N1CCN(c2ccccc2NC(=O)c2ccco2)CC1	.	?	/	.
CN1CCN(CCOc2ccc(Cc3ccccc3)cc2)CC1	/	4.61µM	/	?
CC(=O)c1c(C)[nH]c(C(=O)NC2CCSc3ccccc32)c1C (centres undefined)	.	?	.	?
CCCCn1nnnc1C(c1cc2ccccc2o1)N(CCN(C)C)Cc1ccccc1 (centres undefined)	.	16µM	/	26µM
COc1cc(C(=O)OCCN2CCOCC2)cc(OC)c1OC	.	.	.	.
CCCOCc1ccc(O)c2ncccc12	/	0.58µM	/	0.82µM
COC(=O)NC(c1cccc(C)c1)[C@]1(C(C)=O)CCOC1=O (some centres undefined)	/	/	.[21 µM]	/
Cn1c(=O)c2c(nc(NCCOc3ccc(C(C)(C)C)cc3)n2C)n(C)c1=O	.	1.84µM	.	1.46µM
CCCc1c(C(=O)N/N=C/c2sccc2C)nnn1-c1nonc1N	.	.	.	.
O=C(c1cccc(C(=O)N2CCN(c3ccccc3F)CC2)c1)N1CCN(c2ccccc2F)CC1	.	23µM	.	?
COc1ccc(-n2nnnc2C(CCc2ccccc2)N2CCN(C/C=C/c3ccccc3)CC2)cc1 (centres undefined)	.	16.4µM	/	?
O=C(NC1CCCCC1)C1CCCN(S(=O)(=O)c2ccc(F)cc2)C1 (centres undefined)	.	?	.	.
O=C(Nc1ccccc1)c1cc(-c2ccccc2Cl)no1	.	16.4µM	.	16.4µM
C#CCN1C(=O)C(O)(CC(=O)/C=C/C=C/c2ccccc2)c2ccccc21 (centres undefined)	.	23µM	.	?
C/C(CC(=O)Nc1ccccn1)=N\NC(=O)c1ccccc1O	.	16.4µM	.	4.11µM
CCOC(=O)c1c(NC(=O)c2ccccc2C)sc2c1CCCC2	32µM	?	.	.
O=C(NCC(c1cccnc1)N1CCN(Cc2ccccc2)CC1)C(=O)Nc1cccc(Cl)c1 (centres undefined)	.	13µM	.	15µM
CCOC(=O)c1nnc2c(-c3ccc(Cl)cc3)c(C)nn2c1C	.	?	.	?
CCCC(=O)Nc1cccc(-c2nc3ccccc3c(=O)o2)c1	/	.	.	.
Cc1onc(-c2c(F)cccc2Cl)c1C(=O)NCc1ccc(F)cc1	.	?	/	.
O=C1NC(Cc2ccc(O)cc2)c2nc3ccc(Br)cc3c(=O)n2-c2cc3ccccc3cc21 (centres undefined)	.	9.2µM	/	12µM
COc1cccc(/C=N/n2c(COc3ccccc3)n[nH]c2=S)c1OC	.	.	/	.
SMILES	ClpP mod	TDP1 cell noCPT	TDP1 block	TDP1 cell CPT
CC(C)(C)c1ccc(C(=O)O/N=C(\N)c2ccccn2)cc1	.	.	/	23.1µM
Cc1cccc(NC(=O)NCC(c2cccnc2)N2CCOCC2)c1 (centres undefined)	.	.	.	.
CC(C)(C)OC(=O)N1CCC(C(=O)Nc2cccc(C(=O)NCc3ccccc3)c2)CC1	.	21µM	/	23µM
Cc1nc(/N=C(\N)NC(=O)c2ccccc2)nc2ccccc12	.	?	.	29.1µM
COc1ccc(-c2cc(C(F)F)n3ncc(C(=O)n4ccnc4C)c3n2)cc1	?	18µM	.	15µM
COc1cccc(CNCCc2c[nH]c3ccccc23)c1OCc1ccc(F)cc1	.	15µM	.	18µM
Cc1ccc(Nc2nnc(SCC(=O)c3ccc(Br)s3)s2)c(C)c1	.	?	.	.
Cc1ccc(CNC(=O)c2ccc(OCC3CCCO3)cc2)cc1 (centres undefined)	.	.	.	.
Cc1cccc(-c2ccc3[nH]c4c(c3c2)CCN2C[C@@H]([C@H](C)O)[C@@H](N(C)C(=O)NC3CCCCC3)C[C@@H]42)c1	.	?	/	13µM
Cn1nc(C(=O)NNC(=O)c2cccc(Cl)c2)ccc1=O	.	.	.	.
CCn1c(SCC(=O)N2CCCCC2)nc2c([nH]c3ccccc32)c1=O	.	.	/	.
CC(=O)Nc1ccc(OCC(=O)N2CCC(Cc3ccccc3)CC2)cc1	/	.	.	.
CCSc1nc(=O)c2c(n1C)NC(=O)CC2c1ccc(O)cc1OC (centres undefined)	.	.	.	.
CCCCc1c(O)nc(SCC(=O)N2CCCCC2)[nH]c1=O	.	?	/	.
Cc1nnc2c3ccccc3nc(N3CCN(c4ccccc4)CC3)n12	.	?	.	?
COc1cccc(CN(C)C(=O)c2cccc(S(=O)(=O)N3CCN(Cc4ccccc4)CC3)c2)c1OC	.	16.4µM	.	13µM
COc1ccc(CCN=c2c([N+](=O)[O-])nn(-c3cccc(C)c3)n2O)cc1OC	.	?	.	10.3µM
COc1cccc(C2C=C(c3ccccc3)Nc3c(C(=O)Nc4ccccc4)cnn32)c1OC (centres undefined)	.	15µM	.	16µM
O=C(NCC(O)CO)c1c(I)c(C(=O)NCC(O)CO)c(I)c(N(CCO)C(=O)CO)c1I (centres undefined)	/	.	/	.
COc1ccc([C@H]2N[C@]3(CCCN(Cc4ccc(C(F)(F)F)cc4)C3=O)[C@H]3C(=O)N(Cc4ccccc4)C(=O)[C@@H]23)cc1	.	18.4µM	/	?
CC1CN(C(=O)c2ccc(COc3ccc4ccccc4c3)o2)CC(C)O1 (centres undefined)	.	?	.	?
COc1ccc(CNCCSc2nnnn2-c2ccccc2)cc1	.	?	.	?
CCC1CN(C(=O)N2CCC(C(=O)NCCN(CC)CC)CC2)c2ccccc2O1 (centres undefined)	.	.	.	.
CCCCc1nc(N2CCOCC2)c(C#N)c2c1CCCC2	25µM	.	.	.
COc1ccccc1N1CCN(c2nc(CNC(=O)c3cc(C)oc3C)nc3ccccc23)CC1	/	?	/	.[9.04 µM]
SMILES	ClpP mod	TDP1 cell noCPT	TDP1 block	TDP1 cell CPT
Oc1ccccc1CN(Cc1ccco1)CC(O)COCc1ccc(Cl)cc1 (centres undefined)	.	18µM	.	15µM
O=C(CCCCCNC(=O)c1ccccc1)C[N+](=O)[O-]	?	.	.	.
COc1ccccc1N1CCN(C(=O)c2ccc(S(=O)(=O)N3CCCCCC3)cc2)CC1	.	?	.	?
COCCn1c(C)cc(C2=NNC(=Nc3ccc(OC)cc3)SC2)c1C	.	11.6µM	.	23.1µM
CSc1ccc(/C=C/c2ccnc3ccccc23)cc1	.	.	/	.
NCC(O)CC(=O)O (centres undefined)	/	.	.	.
N=c1c(S(=O)(=O)c2ccc(Cl)cc2)cc2c(=O)n3ccccc3nc2n1Cc1ccco1	.	?	/	?
Cc1ccc(CSc2nc3cccnc3n2Cc2nc(-c3ccccc3F)oc2C)cc1	.	3.7µM	.	4.6µM
COc1ccc(NC(=O)c2cn3c4c(ccc(Cl)c4c2=O)OC(C)C3)cc1OC (centres undefined)	.	?	.	.
Cc1cc(C)cc(C(=O)NCC(=O)N2CCN(C(c3ccccc3)c3ccccc3)CC2)c1	/	18.4µM	/	?
